Assay [1] deals with POU1 (OCT1 POU domain) (human, UniProt P14859 260-458). Briefly: EMSA-SELEX-seq; no BOB1; 20 mM Tris-HCl pH 7.6, 140 mM NaCl, 10% glycerol, 0.5 mM EDTA, 0.05% Triton X-100, 0.1 mg/mL BSA, 0.1 mg/mL poly(dI-dC), 5 mM DTT, room temperature, 20 min; high values mean tight binding. The settings on record: protein: recombinant; dsDNA, one strand shown. The gist of the method: (§1)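 In this selection, tagged POU-domain proteins from E. coli BL21, purified under denaturing conditions and renatured, were bound to a PCR-amplified double-stranded random 35-nt library with or without coactivator protein. Reactions held 30 ng protein, 300 ng library and, where used, 28 ng coactivator protein in 20 μL Tris–HCl pH 7.6 binding buffer for 20 min at RT. Complex bands were cut from native 6% PAGE, eluted and PCR-amplified over four rounds, then Illumina-sequenced, and binding preference is the percentage of sequenced 8-mers matching a motif pattern.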
POU1 (OCT1 POU domain), sequence (P14859 260-458): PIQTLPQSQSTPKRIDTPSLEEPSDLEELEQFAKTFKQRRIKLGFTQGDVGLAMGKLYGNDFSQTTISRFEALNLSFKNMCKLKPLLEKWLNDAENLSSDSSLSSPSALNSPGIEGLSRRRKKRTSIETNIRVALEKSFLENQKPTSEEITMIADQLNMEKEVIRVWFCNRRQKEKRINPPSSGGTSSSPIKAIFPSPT

The target in assay [2] is T1, POU2 (OCT2 POU domain) (human, UniProt P09086 175-386).
T1 sequence: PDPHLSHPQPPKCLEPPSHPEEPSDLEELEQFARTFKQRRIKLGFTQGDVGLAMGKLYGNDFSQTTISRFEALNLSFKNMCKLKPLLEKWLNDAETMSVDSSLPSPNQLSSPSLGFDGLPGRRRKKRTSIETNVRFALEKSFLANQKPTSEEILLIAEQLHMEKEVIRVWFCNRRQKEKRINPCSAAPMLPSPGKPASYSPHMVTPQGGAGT
The description is as above. The conditions noted are these: protein: recombinant; dsDNA, one strand shown. The method, boiled down: as §1

The target of assay [3] is POU1 (OCT1 POU domain);BOB1 (OBF1, OCA-B) (human;human, UniProt P14859;Q16633 260-458;1-256, |). Briefly: EMSA-SELEX-seq; with BOB1 (ternary complex band); 20 mM Tris-HCl pH 7.6, 140 mM NaCl, 10% glycerol, 0.5 mM EDTA, 0.05% Triton X-100, 0.1 mg/mL BSA, 0.1 mg/mL poly(dI-dC), 5 mM DTT, room temperature, 20 min; high values mean tight binding. The conditions noted are these: protein: recombinant;recombinant; copies: 1;1; dsDNA, one strand shown. The method, boiled down: as §1

Assay [4] deals with T2, POU2 (OCT2 POU domain);BOB1 (OBF1, OCA-B) (human;human, UniProt P09086;Q16633 175-386;1-256, |).
T2 sequence 1: T1 sequence
T2 sequence 2: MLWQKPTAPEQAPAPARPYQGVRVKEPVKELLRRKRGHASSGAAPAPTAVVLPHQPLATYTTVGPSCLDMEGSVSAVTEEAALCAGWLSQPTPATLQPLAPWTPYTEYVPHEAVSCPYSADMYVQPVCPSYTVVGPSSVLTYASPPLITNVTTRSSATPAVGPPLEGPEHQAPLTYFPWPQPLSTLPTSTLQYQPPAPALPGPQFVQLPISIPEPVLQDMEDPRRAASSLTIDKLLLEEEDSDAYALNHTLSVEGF
The description is as above. The conditions noted are these: protein: recombinant;recombinant; copies: 1;1; dsDNA, one strand shown. The gist of the method: as §1

AAGCTAAA: the binding signal in assay [1] is 0.0347 % of ANNNNAAN 8-mers; in assay [2], 0.0449 % of ANNNNAAN 8-mers; in assay [3], 0.0453 % of ANNNNAAN 8-mers; in assay [4], 0.0347 % of ANNNNAAN 8-mers.
As for AGGACAAG, the binding signal in assay [1] is 0.0263 % of ANNNNAAN 8-mers; in assay [2] it was 0.0293 % of ANNNNAAN 8-mers; in assay [3], 0.0297 % of ANNNNAAN 8-mers; in assay [4], 0.0289 % of ANNNNAAN 8-mers.
For the sequence AACTAAAG, the binding signal in assay [1] was 0.024 % of ANNNNAAN 8-mers; in assay [2], 0.0311 % of ANNNNAAN 8-mers; in assay [3] it was 0.0293 % of ANNNNAAN 8-mers; in assay [4], 0.0355 % of ANNNNAAN 8-mers.
ATGGGAAC: the binding signal in assay [1] is 0.0496 % of ANNNNAAN 8-mers; in assay [2], 0.0443 % of ANNNNAAN 8-mers; in assay [3], 0.0488 % of ANNNNAAN 8-mers; in assay [4], 0.0421 % of ANNNNAAN 8-mers.
The matching figures for AAACAAAT: 0.352 % of ANNNNAAN 8-mers, 0.266 % of ANNNNAAN 8-mers, 0.761 % of ANNNNAAN 8-mers and 0.669 % of ANNNNAAN 8-mers.
Regarding AATATAAC, the binding signal in assay [1] was 0.05 % of ANNNNAAN 8-mers; in assay [2], 0.0817 % of ANNNNAAN 8-mers; in assay [3], 0.0589 % of ANNNNAAN 8-mers; in assay [4], 0.0578 % of ANNNNAAN 8-mers.
As to AACCTAAG, the binding signal in assay [1] is 0.0256 % of ANNNNAAN 8-mers; in assay [2], 0.0213 % of ANNNNAAN 8-mers; in assay [3], 0.018 % of ANNNNAAN 8-mers; in assay [4], 0.0173 % of ANNNNAAN 8-mers.
Turning to AATTAAAC, the binding signal in assay [1] was 0.14 % of ANNNNAAN 8-mers; in assay [2], 0.194 % of ANNNNAAN 8-mers; in assay [3], 0.0905 % of ANNNNAAN 8-mers; in assay [4] it was 0.0966 % of ANNNNAAN 8-mers.
The matching figures for ACGGAAAA: 0.0515 % of ANNNNAAN 8-mers, 0.0478 % of ANNNNAAN 8-mers, 0.0593 % of ANNNNAAN 8-mers and 0.0446 % of ANNNNAAN 8-mers.
For the sequence ATGATAAT, the binding signal in assay [1] is 0.513 % of ANNNNAAN 8-mers; in assay [2], 0.582 % of ANNNNAAN 8-mers; in assay [3], 0.138 % of ANNNNAAN 8-mers; in assay [4], 0.135 % of ANNNNAAN 8-mers.
For AATGGAAG the same measures were 0.101 % of ANNNNAAN 8-mers, 0.076 % of ANNNNAAN 8-mers, 0.0644 % of ANNNNAAN 8-mers and 0.0792 % of ANNNNAAN 8-mers.
On to ACGGAAAC, for which the binding signal in assay [1] was 0.0198 % of ANNNNAAN 8-mers; in assay [2] it was 0.019 % of ANNNNAAN 8-mers; in assay [3] it was 0.0289 % of ANNNNAAN 8-mers; in assay [4] it was 0.0305 % of ANNNNAAN 8-mers.
For ATGCAAAT the same measures were 5.32 % of ANNNNAAN 8-mers, 5.41 % of ANNNNAAN 8-mers, 8.18 % of ANNNNAAN 8-mers and 12.6 % of ANNNNAAN 8-mers.
The matching figures for AGCTGAAA: 0.0267 % of ANNNNAAN 8-mers, 0.0293 % of ANNNNAAN 8-mers, 0.0261 % of ANNNNAAN 8-mers and 0.0239 % of ANNNNAAN 8-mers.
Regarding ACGCTAAC, the binding signal is 0.0118 % of ANNNNAAN 8-mers in assay [1], 0.0121 % of ANNNNAAN 8-mers in assay [2], 0.0133 % of ANNNNAAN 8-mers in assay [3] and 0.0157 % of ANNNNAAN 8-mers in assay [4].
For AGAATAAT the same measures were 0.203 % of ANNNNAAN 8-mers, 0.3 % of ANNNNAAN 8-mers, 0.0948 % of ANNNNAAN 8-mers and 0.122 % of ANNNNAAN 8-mers.
The matching figures for AATCAAAG: 0.0854 % of ANNNNAAN 8-mers, 0.0857 % of ANNNNAAN 8-mers, 0.122 % of ANNNNAAN 8-mers and 0.0916 % of ANNNNAAN 8-mers.
Consider ATTGTAAA, for which the binding signal is 0.116 % of ANNNNAAN 8-mers in assay [1], 0.106 % of ANNNNAAN 8-mers in assay [2], 0.144 % of ANNNNAAN 8-mers in assay [3] and 0.0925 % of ANNNNAAN 8-mers in assay [4].
Take AATTAAAT: the binding signal was 0.333 % of ANNNNAAN 8-mers in assay [1], 0.39 % of ANNNNAAN 8-mers in assay [2], 0.19 % of ANNNNAAN 8-mers in assay [3] and 0.173 % of ANNNNAAN 8-mers in assay [4].
For ATGTCAAG the same measures were 0.0378 % of ANNNNAAN 8-mers, 0.0535 % of ANNNNAAN 8-mers, 0.0406 % of ANNNNAAN 8-mers and 0.052 % of ANNNNAAN 8-mers.
Regarding ATATGAAG, the binding signal is 0.0545 % of ANNNNAAN 8-mers in assay [1], 0.0823 % of ANNNNAAN 8-mers in assay [2], 0.0691 % of ANNNNAAN 8-mers in assay [3] and 0.0735 % of ANNNNAAN 8-mers in assay [4].
The matching figures for ATAAGAAG: 0.0614 % of ANNNNAAN 8-mers, 0.0771 % of ANNNNAAN 8-mers, 0.0562 % of ANNNNAAN 8-mers and 0.0636 % of ANNNNAAN 8-mers.

The values are drawn from article PMC10812921, “Transcriptional Coactivator BOB1 (OBF1, OCA-B) Modulates the Specificity of DNA Recognition by the POU-Domain Factors OCT1 and OCT2 in a Monomeric Configuration”.
